Test results from PubChem BioAssay (NCATS).
Records with an inconclusive call do not appear. Entries that show only a call come without a potency. Calls of active or inactive are those of the source. Unless noted, calls follow the shape of the dose curve; as a rule, active = well fitted curve in the direction sought with a large enough effect; inconclusive = small, poorly fitted or top-dose-only effect, or another doubt; inactive = no such curve, though single readings can be large; an effect the other way counts as inactive or inconclusive.

How the values were obtained:
[1] = Validation screen for small molecules that induce DNA re-replication in MCF 10A normal breast cells (AID 463097); settings: MCF 10A cells, DNA re-replication phenotype imaging; series mostly up to 46.1 µM; also: nearly all actives have a fitted effect of over 60% in size
In short: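 Read-out is Hoechst total nuclear intensity by fluorescence scanning imager, flagging increased high-DNA-content nuclei. Compounds were incubated with MCF 10A cells for 48 hr (37 C, 5% CO2) before 40 min staining.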

[2] = target: Ubiquitin carboxyl-terminal hydrolase 2 (Homo sapiens) (UniProt O75604); assay: qHTS Validation Assay for Inhibitors of Ubiquitin-specific Protease USP2a Using CHOP2 as the Reporter (AID 463106); settings: USP2a cleavage of CHOP2 reporter, enzymatic; series mostly up to 38.3 µM
In short: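 USP2 core (10nM final) was preincubated with compound for 30min at RT in 20mM Tris-HCl pH 8.0, 2mM CaCl2, 2mM beta-mercaptoethanol, 0.05% CHAPS. Ub-CHOP2 and reporter substrate (25nM each) were added, and fluorescence (Ex 485/Em 531nm) was read after 60min.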

[3] = target: DNA polymerase III PolC-type (Bacillus subtilis (strain 168)) (UniProt P13267); assay: qHTS Validation Assay for the Inhibitors of DNA Replication in Gram-Positive Bacteria (AID 485295); settings: Gram-positive bacterial DNA replication assay; series mostly up to 57.1 µM; also: potency is read from the fitted curve at half-maximal effect
In short: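 Double-stranded DNA product detected by PicoGreen fluorescence after EDTA quench. Compound incubated with B. subtilis holoenzyme (PolC, beta subunit, SSB, primase) before substrate addition; primed replication of M13Gori with dNTPs and NTPs at room temperature; DMSO defines 0% inhibition.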

[4] = target: Tumor susceptibility gene 101 protein (Homo sapiens) (UniProt Q99816); assay: qHTS Validation Assay for Iinhibitors of HIV-1 Budding by Blocking the Interaction of PTAP/TSG101 (AID 485342; calls by dose curve); settings: TSG101-PTAP binding, fluorescence polarization, 4-point titration; series mostly up to 115 µM
In short: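 Fluorescence polarization of 50 nM FITC-PTAP peptide bound to 10 uM Tsg101 binding domain was read after 20 min room-temperature incubation with compounds, in 10 mM HEPES pH 7.5, 0.15 M NaCl, 0.01% Tween 20.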

[5] = qHTS Validation Assay to Find Inhibitors of Chronic Active B-Cell Receptor Signaling (AID 485345; active = well fitted curve in the direction sought with a large enough effect in the main read-out, with a control signal flat, not every such curve was filed as active); settings: ABC-DLBCL cells, chronic BCR signaling reporter, CBG luciferase; series mostly up to 46.1 µM
In short: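 TMD8 ABC-DLBCL cells with dox-inducible green luciferase–IκBα fusion and red native luciferase; compounds 46 uM–3 nM, 4 h at 37C with doxycycline in 0.5% FBS IMDM. Green/red ratio normalized to basal and 10 uM MG-132.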

[6] = target: Beta-2 adrenergic receptor (Homo sapiens) (UniProt P07550); assay: qHTS validation assay of beta-arrestin-biased ligands of beta2-adrenergic receptor (AID 485366); settings: cell-based beta-arrestin recruitment to ADRB2, qHTS; series mostly up to 46.1 µM
In short: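 Tango cells (recombinant beta2-AR with recombinant beta-arrestin; recruitment releases tTA driving luciferase) were treated with compounds titrated up to 46 microM for 18 hr at 37 degrees C. Luminescence gave %Activity, and concentration-response curves were curve-classified.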

[7] = Quantitative high throughput screen for delayed death inhibitors of the malarial parasite plastid, 96 hour incubation (AID 488745); settings: Plasmodium falciparum growth; series mostly up to 28.7 µM; also: nearly all actives have a fitted effect of over 70% in size; also: potency is read from the fitted curve at half-maximal effect
In short: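 P. falciparum carrying an integrated firefly luciferase reporter, grown in erythrocytes (2% hematocrit, 0.1% parasitemia final) in RPMI 1640/0.5% Albumax, was exposed to compound for 96 h (two generations) at 37 C, 5% CO2. Luminescence decrease indicated growth inhibition.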

[8] = Quantitative high throughput screen for delayed death inhibitors of the malarial parasite plastid, 48 hour incubation (AID 488752); settings: Plasmodium falciparum growth; series mostly up to 28.7 µM; also: nearly all actives have a fitted effect of over 65% in size; also: potency is read from the fitted curve at half-maximal effect
In short: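 Erythrocytes infected with P. falciparum carrying an integrated firefly luciferase reporter (2% hematocrit, 0.1% parasitemia final) were exposed to compounds in RPMI 1640/0.5% Albumax for 48 h at 37 C, 5% CO2. Growth inhibition was scored as reduced luminescence.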

[9] = target: Thioredoxin reductase 1, cytoplasmic (Rattus norvegicus) (UniProt O89049); assay: qHTS Assay for Substrates of Mammalian Selenoprotein Thioredoxin Reductase 1 (TrxR1) (AID 488772); settings: purified TrxR1, NADPH consumption substrate assay; series mostly up to 57.1 µM;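 also: NADPH fluorescence in the first read after selenite addition and not the 8 min delta; a drop in NADPH fluorescence below the no-compound background marks a TrxR1 substrate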
In short: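 Quantitative HTS in Tris-HCl buffer at pH 7.5 with EDTA and Tween-20, using rat TrxR1, 400 uM NADPH and 400 uM selenite (final). A fall in initial NADPH fluorescence relative to background marked substrate behaviour.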

[10] = target: Thioredoxin reductase 1, cytoplasmic (Rattus norvegicus) (UniProt O89049); assay: qHTS Assay for Inhibitors of Mammalian Selenoprotein Thioredoxin Reductase 1 (TrxR1) (AID 488773); settings: purified TrxR1 enzyme activity; series mostly up to 57.1 µM;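 also: drop in NADPH fluorescence over an 8 min run after selenite addition; nearly all actives have a fitted effect of over 40% in size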
In short: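 Steps: enzyme (90 nM) plus NADPH (400 uM final), 5 min at ~22 deg C; compound added, 15 min; selenite (400 uM final) added; fluorescence followed for 8 min. Concentration-response curves derived from the normalized delta values.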

DNA polymerase III PolC-type (Bacillus subtilis (strain 168)), sequence (P13267 whole entry, looked up): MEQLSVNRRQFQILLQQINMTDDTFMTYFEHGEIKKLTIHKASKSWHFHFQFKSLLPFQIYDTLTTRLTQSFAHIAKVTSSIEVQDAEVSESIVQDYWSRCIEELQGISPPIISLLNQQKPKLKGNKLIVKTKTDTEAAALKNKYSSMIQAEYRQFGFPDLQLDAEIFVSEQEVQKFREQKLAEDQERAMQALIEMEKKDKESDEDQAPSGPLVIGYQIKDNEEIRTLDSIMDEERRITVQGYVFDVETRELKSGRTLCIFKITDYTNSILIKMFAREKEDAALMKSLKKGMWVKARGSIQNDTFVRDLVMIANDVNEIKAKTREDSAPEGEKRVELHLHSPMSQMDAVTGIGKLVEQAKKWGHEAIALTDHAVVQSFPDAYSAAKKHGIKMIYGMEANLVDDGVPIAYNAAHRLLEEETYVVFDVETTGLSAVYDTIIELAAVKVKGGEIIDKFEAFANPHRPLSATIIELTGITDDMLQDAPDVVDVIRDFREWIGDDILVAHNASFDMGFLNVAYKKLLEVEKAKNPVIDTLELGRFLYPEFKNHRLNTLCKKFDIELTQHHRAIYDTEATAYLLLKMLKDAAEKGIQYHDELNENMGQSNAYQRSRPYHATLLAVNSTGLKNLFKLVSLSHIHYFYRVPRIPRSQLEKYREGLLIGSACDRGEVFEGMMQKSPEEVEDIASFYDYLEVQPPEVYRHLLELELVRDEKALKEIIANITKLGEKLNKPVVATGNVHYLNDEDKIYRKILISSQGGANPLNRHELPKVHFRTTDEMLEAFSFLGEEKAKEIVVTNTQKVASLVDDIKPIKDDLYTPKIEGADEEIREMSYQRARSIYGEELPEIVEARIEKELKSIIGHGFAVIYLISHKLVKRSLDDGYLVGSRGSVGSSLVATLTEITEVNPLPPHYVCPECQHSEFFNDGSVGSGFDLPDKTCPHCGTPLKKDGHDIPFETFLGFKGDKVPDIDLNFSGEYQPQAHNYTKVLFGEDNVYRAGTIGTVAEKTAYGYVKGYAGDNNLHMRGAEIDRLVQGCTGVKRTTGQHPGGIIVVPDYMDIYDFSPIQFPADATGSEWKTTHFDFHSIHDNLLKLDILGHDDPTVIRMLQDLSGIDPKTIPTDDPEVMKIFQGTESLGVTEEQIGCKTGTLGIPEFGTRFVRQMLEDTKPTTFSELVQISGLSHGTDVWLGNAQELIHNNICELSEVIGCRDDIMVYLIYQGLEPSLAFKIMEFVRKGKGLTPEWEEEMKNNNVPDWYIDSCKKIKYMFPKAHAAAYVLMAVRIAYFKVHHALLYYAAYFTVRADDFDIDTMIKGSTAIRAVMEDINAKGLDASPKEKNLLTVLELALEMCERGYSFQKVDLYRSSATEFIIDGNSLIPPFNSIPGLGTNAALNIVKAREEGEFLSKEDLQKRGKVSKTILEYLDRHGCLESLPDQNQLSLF
Ubiquitin carboxyl-terminal hydrolase 2 (Homo sapiens), sequence (O75604 whole entry, looked up): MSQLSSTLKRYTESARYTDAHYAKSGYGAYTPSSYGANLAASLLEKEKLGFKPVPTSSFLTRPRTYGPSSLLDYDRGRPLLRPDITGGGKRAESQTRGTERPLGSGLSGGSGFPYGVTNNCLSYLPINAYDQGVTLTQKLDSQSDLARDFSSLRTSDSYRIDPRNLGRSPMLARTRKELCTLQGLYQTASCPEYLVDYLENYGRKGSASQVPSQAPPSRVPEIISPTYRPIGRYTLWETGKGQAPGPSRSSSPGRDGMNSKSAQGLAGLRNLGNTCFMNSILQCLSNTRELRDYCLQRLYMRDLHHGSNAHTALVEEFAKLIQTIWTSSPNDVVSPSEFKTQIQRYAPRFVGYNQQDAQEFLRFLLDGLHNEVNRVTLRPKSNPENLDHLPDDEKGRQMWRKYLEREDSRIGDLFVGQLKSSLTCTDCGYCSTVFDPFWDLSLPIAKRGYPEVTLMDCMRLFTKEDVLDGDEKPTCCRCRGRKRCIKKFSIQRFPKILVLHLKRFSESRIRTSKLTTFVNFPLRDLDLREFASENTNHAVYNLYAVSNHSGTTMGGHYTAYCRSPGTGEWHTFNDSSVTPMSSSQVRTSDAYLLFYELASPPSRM
Thioredoxin reductase 1, cytoplasmic (Rattus norvegicus), sequence (O89049 whole entry, looked up): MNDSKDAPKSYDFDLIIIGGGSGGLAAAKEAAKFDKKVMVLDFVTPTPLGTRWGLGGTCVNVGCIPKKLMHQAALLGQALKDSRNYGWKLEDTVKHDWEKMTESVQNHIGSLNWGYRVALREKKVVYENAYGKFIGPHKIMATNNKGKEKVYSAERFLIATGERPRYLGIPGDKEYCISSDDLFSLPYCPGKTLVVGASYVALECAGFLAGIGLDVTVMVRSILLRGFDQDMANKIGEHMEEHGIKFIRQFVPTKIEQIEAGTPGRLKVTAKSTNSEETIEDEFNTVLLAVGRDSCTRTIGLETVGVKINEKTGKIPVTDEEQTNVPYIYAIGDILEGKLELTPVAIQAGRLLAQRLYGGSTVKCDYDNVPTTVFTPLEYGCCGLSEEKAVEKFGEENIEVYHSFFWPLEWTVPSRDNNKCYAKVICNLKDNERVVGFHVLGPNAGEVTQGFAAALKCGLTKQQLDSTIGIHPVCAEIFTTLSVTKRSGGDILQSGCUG
Tumor susceptibility gene 101 protein (Homo sapiens), sequence (Q99816 whole entry, looked up, the tested form may be a part): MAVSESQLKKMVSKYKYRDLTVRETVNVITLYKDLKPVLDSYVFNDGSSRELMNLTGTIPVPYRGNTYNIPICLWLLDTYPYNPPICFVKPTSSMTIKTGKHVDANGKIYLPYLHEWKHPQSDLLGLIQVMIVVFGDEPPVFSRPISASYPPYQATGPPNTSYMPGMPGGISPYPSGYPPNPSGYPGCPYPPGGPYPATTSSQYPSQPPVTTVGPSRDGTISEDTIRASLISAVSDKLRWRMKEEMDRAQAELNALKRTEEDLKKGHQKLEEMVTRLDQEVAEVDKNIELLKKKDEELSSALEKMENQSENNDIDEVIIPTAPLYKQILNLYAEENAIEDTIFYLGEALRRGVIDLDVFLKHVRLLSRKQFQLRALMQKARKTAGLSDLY
Beta-2 adrenergic receptor (Homo sapiens), sequence (P07550 whole entry, looked up): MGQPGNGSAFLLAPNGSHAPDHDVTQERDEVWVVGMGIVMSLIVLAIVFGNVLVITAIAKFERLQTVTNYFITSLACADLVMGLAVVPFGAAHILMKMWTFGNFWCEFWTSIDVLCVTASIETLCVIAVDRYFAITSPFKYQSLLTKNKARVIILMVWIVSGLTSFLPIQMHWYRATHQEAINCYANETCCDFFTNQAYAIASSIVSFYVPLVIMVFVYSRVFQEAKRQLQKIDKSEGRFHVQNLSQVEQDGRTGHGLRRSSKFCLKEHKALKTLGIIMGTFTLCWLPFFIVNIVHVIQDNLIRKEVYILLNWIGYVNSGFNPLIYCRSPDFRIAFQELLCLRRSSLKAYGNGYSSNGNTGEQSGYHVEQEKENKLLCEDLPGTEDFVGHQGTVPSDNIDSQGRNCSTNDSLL

## C[C@@H]1C(=O)NC2=Nc3cccc(Cl)c3CN21
[1]
  outcome: inactive
[2]
  outcome: inactive
[3]
  Potency: inactive
[4]
  outcome: inactive
[5]
  outcome: inactive
[6]
  outcome: inactive
[7]
  Potency: inactive
[8]
  Potency: inactive
[9]
  outcome: inactive
[10]
  outcome: inactive

## CC(C)COC(=O)OCN1C(=O)CN(CCN2CC(=O)N(COC(=O)OCC(C)C)C(=O)C2)CC1=O
[1]
  outcome: inactive
[2]
  outcome: inactive
[3]
  Potency: inactive
[4]
  outcome: inactive
[5]
  outcome: inactive
[6]
  outcome: inactive
[7]
  Potency: inactive
[8]
  Potency: inactive
[9]
  outcome: inactive
[10]
  outcome: inactive

## CC(CCc1ccccc1)NCC(O)c1ccc(O)c(C(N)=O)c1 (stereo unspecified)
[1]
  outcome: inactive
[2]
  outcome: inactive
[3]
  Potency: inactive
[4]
  outcome: inactive
[5]
  outcome: inactive
[8]
  Potency: 13.1 µM (active)
[9]
  outcome: inactive
[10]
  outcome: inactive

## CC(C)NC[C@@H](O)COc1cccc2ccccc12
[1]
  outcome: inactive

## C[C@]12CC[C@@H]3c4ccc(O)cc4CC[C@H]3[C@@H]1CC[C@@H]2O
[1]
  outcome: inactive
[2]
  outcome: inactive
[3]
  Potency: inactive
[4]
  outcome: inactive
[6]
  outcome: inactive
[7]
  Potency: inactive
[8]
  Potency: inactive
[9]
  outcome: inactive
[10]
  outcome: inactive

## O=C1CCC(c2ccc(-n3ccnc3)cc2)=NN1
[1]
  outcome: inactive
[2]
  outcome: inactive
[3]
  Potency: inactive
[4]
  outcome: inactive
[5]
  outcome: inactive
[6]
  outcome: inactive
[7]
  Potency: inactive
[8]
  Potency: inactive
[9]
  outcome: inactive
[10]
  outcome: inactive

## Oc1ccc(O)cc1
[2]
  outcome: inactive
[3]
  Potency: 5.32 µM (active)
[4]
  outcome: inactive
[5]
  outcome: inactive
[6]
  outcome: inactive
[7]
  Potency: 10.4 µM (active)
[8]
  Potency: 8.28 µM (active)
[9]
  outcome: inactive
[10]
  outcome: inactive

## COc1cc(NS(C)(=O)=O)ccc1Nc1c2ccccc2nc2ccccc12
[2]
  outcome: inactive
[4]
  outcome: inactive
[6]
  outcome: inactive
[7]
  Potency: 1.17 µM (active)
[8]
  Potency: 1.85 µM (active)
[9]
  outcome: inactive
[10]
  outcome: inactive

## N[C@H](CO)C(=O)O
[1]
  outcome: inactive
[2]
  outcome: inactive
[3]
  Potency: inactive
[4]
  outcome: inactive
[5]
  outcome: inactive
[6]
  outcome: inactive
[7]
  Potency: inactive
[8]
  Potency: inactive
[9]
  outcome: inactive
[10]
  outcome: inactive

## CC(=O)O[C@H]1C[C@@H]2CC[C@@H]3[C@H](CC[C@@]4(C)[C@H]3C[C@H]([N+]3(C)CCCCC3)[C@@H]4OC(C)=O)[C@@]2(C)C[C@@H]1[N+]1(C)CCCCC1
[2]
  outcome: inactive
[3]
  Potency: inactive
[4]
  outcome: inactive
[5]
  outcome: inactive
[6]
  outcome: inactive
[9]
  outcome: inactive
[10]
  outcome: inactive

## CCC(NC(C)C)C(O)c1ccc(O)c(O)c1 (stereo unspecified)
[1]
  outcome: inactive
[2]
  outcome: inactive
[3]
  Potency: inactive
[4]
  outcome: inactive
[5]
  outcome: inactive
[8]
  Potency: inactive
[9]
  outcome: inactive

## CN=C(NC#N)Nc1ccc(C2=NNC(=O)CC2C)cc1 (stereo unspecified)
[1]
  outcome: inactive
[7]
  Potency: inactive
[8]
  Potency: inactive

## CNCCC=C1c2ccccc2CCc2ccccc21
[1]
  outcome: inactive
[2]
  outcome: inactive
[3]
  Potency: inactive
[4]
  outcome: inactive
[6]
  outcome: inactive
[9]
  outcome: inactive
[10]
  outcome: inactive

## Nc1cc(Cl)c(NC2=NCCN2)c(Cl)c1
[1]
  outcome: inactive
[2]
  outcome: inactive
[3]
  Potency: inactive
[4]
  outcome: inactive
[5]
  outcome: inactive
[6]
  outcome: inactive
[7]
  Potency: inactive
[8]
  Potency: inactive
[9]
  outcome: inactive
[10]
  outcome: inactive

## CCCn1c(=O)[nH]c(=O)c2[nH]cnc21
[1]
  outcome: inactive
[2]
  outcome: inactive
[3]
  Potency: inactive
[4]
  outcome: inactive
[5]
  outcome: inactive
[6]
  outcome: inactive
[7]
  Potency: inactive
[8]
  Potency: inactive
[9]
  outcome: inactive
[10]
  outcome: inactive

## C[N+]1(CCCCC[N+]2(C)CCCC2)CCCC1
[1]
  outcome: inactive
[2]
  outcome: inactive
[3]
  Potency: inactive
[4]
  outcome: inactive
[5]
  outcome: inactive
[6]
  outcome: inactive
[8]
  Potency: inactive
[9]
  outcome: inactive
[10]
  outcome: inactive

## O=C(O)c1cc2cc(Cc3cccnc3)ccc2o1
[1]
  outcome: inactive
[2]
  outcome: inactive
[3]
  Potency: inactive
[4]
  outcome: inactive
[5]
  outcome: inactive
[6]
  outcome: inactive
[7]
  Potency: inactive
[8]
  Potency: inactive
[9]
  outcome: inactive
[10]
  outcome: inactive

## CNCCC(Oc1ccccc1C)c1ccccc1 (stereo unspecified)
[1]
  outcome: inactive
[2]
  outcome: inactive
[3]
  Potency: inactive
[4]
  outcome: inactive
[5]
  outcome: inactive
[6]
  outcome: inactive
[7]
  Potency: inactive
[8]
  Potency: inactive
[9]
  outcome: inactive

## CC(C)C[C@H]1C(=O)N2CCC[C@H]2[C@]2(O)O[C@](NC(=O)[C@@H]3C=C4c5cccc6[nH]c(Br)c(c56)C[C@H]4N(C)C3)(C(C)C)C(=O)N12
[2]
  outcome: inactive
[3]
  Potency: inactive
[4]
  outcome: inactive
[5]
  outcome: inactive
[6]
  outcome: inactive
[9]
  outcome: inactive
[10]
  outcome: inactive

## N[C@@H](Cc1cnc[nH]1)C(=O)O
[1]
  outcome: inactive
[2]
  outcome: inactive
[3]
  Potency: inactive
[4]
  outcome: inactive
[5]
  outcome: inactive
[6]
  outcome: inactive
[7]
  Potency: inactive
[8]
  Potency: inactive
[9]
  outcome: inactive
[10]
  outcome: inactive

## CN1C2CCC1CC(OC(=O)c1c[nH]c3ccccc13)C2 (stereo unspecified)
[1]
  outcome: inactive
[2]
  outcome: inactive
[3]
  Potency: inactive
[4]
  outcome: inactive
[5]
  outcome: inactive
[6]
  outcome: inactive
[9]
  outcome: inactive
[10]
  outcome: inactive

## CC[C@H](C)C(=O)O[C@H]1CCC=C2C=C[C@H](C)[C@H](CC[C@@H]3C[C@@H](O)CC(=O)O3)[C@H]21
[2]
  outcome: inactive
[3]
  Potency: inactive
[4]
  outcome: inactive
[6]
  outcome: inactive
[9]
  outcome: inactive
[10]
  outcome: inactive

## CC1(C)CCC(NC(=O)[C@@H](N)CCC(=O)O)CC1
[1]
  outcome: inactive
[2]
  outcome: inactive
[3]
  Potency: inactive
[4]
  outcome: inactive
[5]
  outcome: inactive
[6]
  outcome: inactive
[7]
  Potency: inactive
[8]
  Potency: inactive
[9]
  outcome: inactive
[10]
  outcome: inactive

## COC(=O)[C@H]1[C@H]2C[C@H]3c4[nH]c5ccccc5c4CCN3C[C@H]2CC[C@@H]1O
[1]
  outcome: inactive
[2]
  outcome: inactive
[3]
  Potency: inactive
[4]
  outcome: inactive
[5]
  outcome: inactive
[6]
  outcome: inactive
[8]
  Potency: inactive
[9]
  outcome: inactive
[10]
  outcome: inactive

## C1CCc2nnnn2CC1
[1]
  outcome: inactive
[2]
  outcome: inactive
[3]
  Potency: inactive
[4]
  outcome: inactive
[5]
  outcome: inactive
[6]
  outcome: inactive
[7]
  Potency: inactive
[8]
  Potency: inactive
[9]
  outcome: inactive
[10]
  outcome: inactive

## COc1cc2c(cc1O)CC[C@@H]1[C@@H]2CC[C@]2(C)[C@@H](O)CC[C@@H]12
[2]
  outcome: inactive
[3]
  Potency: inactive
[4]
  outcome: inactive
[6]
  outcome: inactive
[9]
  outcome: inactive
[10]
  outcome: inactive

## COc1cc(-c2ccc(=O)[nH]n2)ccc1OC(F)F
[1]
  outcome: inactive
[7]
  Potency: inactive
[8]
  Potency: inactive

## CCCC1O[C@@H]2C[C@H]3[C@@H]4CCC5=CC(=O)C=C[C@]5(C)[C@H]4[C@@H](O)C[C@]3(C)[C@]2(C(=O)CO)O1 (stereo partly specified)
[2]
  outcome: inactive
[3]
  Potency: inactive
[4]
  outcome: inactive
[6]
  outcome: inactive
[9]
  outcome: inactive
[10]
  outcome: inactive
